Compound activity (PubChem)
Hits are enriched below; roughly 1.5% of the tested compounds scored in any of these assays.
DAGLB inhibitor: blocks human DAGLB lipase activity. hit rate 0.059% among 340,000. Q8NCG7. HEK293T DAGLB membrane lysate, EnzChek fluorogenic substrate. inhibition, % at 5.17 µM; in the data active means inhibition above about 34%
sPLA2-III inh: Blocks human group III sPLA2 activity; QFRET BODIPY PC-A2 liposome hydrolysis, fluorescence; inhibition, % at 12.2 µM; hit rate 0.56% among 370,000; Q9NZ20;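 active means inhibition above mean plus 3 SD of compounds lying within the high and low control bounds, cut at about 19% in these data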
PLCb3 inh: PLC-beta3 (human) inhibition, primary screen; hit rate 0.18% among 370,000; inhibition, % at 12.2 µM; Q01970; Purified PLC-beta3, fluorogenic substrate, fluorescence
PLCg1 inh: inhibitors of human phospholipase C gamma1; AID 720700; P19174; hit rate 0.84% among 370,000; inhibition, % at 12.2 µM; purified PLC-gamma1, fluorogenic substrate, fluorescence; in the data active means inhibition above about 9.5%
PLCgamma1 ctr: counter-screen for PLC-beta3 inhibitors: inhibitors of human PLC-gamma1; purified PLC-gamma1, fluorogenic substrate, fluorescence; AID 743258; shares compounds with PLCg1 inh; inhibition, % at 12.3 µM; hit rate 3.1% among 3,300; in the data active means inhibition above about 9.5%
PLCbeta3 conf: confirmation of human PLC-beta3 inhibitors; hit rate 1% among 3,300; inhibition, % at 12.3 µM; purified PLC-beta3, fluorogenic substrate fluorescence; shares compounds with PLCg1 inh
Large screens that a line does not name were inactive (follow-up assays come after a bar, where shown). Unless noted, no stated cut-off is given here; in the data, active means inhibition above about 11%; inactive means the rest.

Cc1cccc(-c2nnc(SCC(=O)Nc3ccc(OCc4ccccc4)cc3)n2Cc2ccco2)c1	none (no result: DAGLB inhibitor)
Cc1nn(-c2ccccc2)c(C)c1NC(=O)c1cccs1	PLCg1 inh 12 | PLCgamma1 ctr inactive | PLCbeta3 conf inactive
CC(C)=CCC/C(C)=C/CNCC(=O)N1c2ccccc2[C@]2(C)C[C@@H]3C(=O)N(C/C=C(\C)CCC=C(C)C)CC(=O)N3[C@H]12	none (no result: DAGLB inhibitor)
CCOC(=O)Cc1c[nH]c(=S)[nH]c1=O	PLCg1 inh 11 | PLCgamma1 ctr inactive | PLCbeta3 conf inactive
O=C(CCc1ccccc1)N[C@H]1[C@H](OCc2ccccc2)CCC[C@@]12C(=O)N(Cc1ccccc1)c1ccccc12	none (no result: DAGLB inhibitor)
Fc1ccc(-c2cc(-c3cccs3)cc(-c3ccccc3)n2)cc1	PLCg1 inh 14 | PLCgamma1 ctr inactive | PLCbeta3 conf inactive
CCC(C)NC(=O)C1(O)c2ccccc2NC(=O)N1c1ccc(C)c(C)c1 (stereo not drawn)	PLCg1 inh 11.4 | PLCgamma1 ctr inactive | PLCbeta3 conf inactive
CCOc1ccc(NS(=O)(=O)c2ccc(NC(=S)NC(=O)C(C)C)cc2)cc1	none
COc1cccc(C(=O)n2ccc3ccc(-c4ccc5ccn(C(=O)c6cccc(OC)c6)c5c4)cc32)c1	none (no result: DAGLB inhibitor)
O=C(NCCN1CCOCC1)c1cccs1	none
O=C(Nn1c(C2CCC2)nc2ccccc2c1=O)C1CCC1	none
CCN(CC)CCCn1c2c(c(SCC(=O)Nc3cccc(C(C)=O)c3)nc1=O)CCC2	none
Cc1cccc(-n2c(Cc3ccccc3)nnc2SCC(=O)N2CCOCC2)c1	PLCg1 inh 14 | PLCgamma1 ctr inactive | PLCbeta3 conf inactive
O=C(CSc1nc2ccccc2c(=O)n1Cc1ccco1)NCc1ccco1	none
CCOc1ccc(S(=O)(=O)N(C)c2ccc(OCC(=O)N3CCOCC3)cc2)cc1	PLCg1 inh 9.8 | PLCgamma1 ctr inactive | PLCbeta3 conf inactive
O=C1NC(=S)S/C1=C\c1ccc(SCc2ccccc2)o1	PLCg1 inh 57 | PLCgamma1 ctr 29 | PLCbeta3 conf inactive
CCOC(=O)CC1(C)Oc2ccccc2N1S(=O)(=O)c1ccc(C)cc1 (stereo not drawn)	PLCg1 inh 9.8 (no result: DAGLB inhibitor) | PLCgamma1 ctr inactive | PLCbeta3 conf inactive
COC(=O)[C@H](C)NC(=O)C(Cc1ccc2c(c1)OCO2)NC(C)=O (stereo partly drawn)	none (no result: DAGLB inhibitor)
Cc1ccc(C(NC(=O)N2CC(C)OC(C)C2)C(Cl)Cl)cc1F (stereo not drawn)	PLCb3 inh 13 | PLCgamma1 ctr inactive | PLCbeta3 conf inactive
Nc1nnc(COc2ccccc2)s1	PLCg1 inh 11 | PLCgamma1 ctr inactive | PLCbeta3 conf inactive
O=C(Nc1nnc(COc2ccccc2F)s1)Nc1ccccc1F	none
CCOC(=O)c1ccc[n+](C(C)C(=O)c2ccc(-c3ccccc3)cc2)c1 (stereo not drawn)	none
O=C(NCc1ccccc1)C(=O)NCC(c1ccco1)N1CCOCC1 (stereo not drawn)	none (no result: sPLA2-III inh, PLCb3 inh, PLCg1 inh)
CSCC[C@H](NC(=O)CCn1nnc2ccccc2c1=O)C(=O)O	PLCb3 inh 12.4, PLCg1 inh 10.5 | PLCgamma1 ctr inactive | PLCbeta3 conf inactive
CC(=O)Nc1ccc(/C=N/NC(=S)NC(C)C)cc1	PLCg1 inh 12 | PLCgamma1 ctr inactive | PLCbeta3 conf inactive
COc1ccc(Cc2nnc(SCC(=O)Nc3ccc(C)cc3)n(N)c2=O)cc1	PLCg1 inh 10 | PLCgamma1 ctr inactive | PLCbeta3 conf inactive
CCOC(=O)c1c(C)oc2cc(Br)c(OC)cc12	PLCg1 inh 9.8 | PLCgamma1 ctr inactive | PLCbeta3 conf inactive
CCn1c(SCC(N)=O)nnc1-c1ccc2c(c1)OCO2	none
O=C(Cc1ccccc1F)N1CCC(n2nnc3ncccc32)CC1	none (no result: DAGLB inhibitor)
c1csc(CNCCN2CCOCC2)c1	PLCg1 inh 12 | PLCgamma1 ctr inactive | PLCbeta3 conf inactive
O=C(Cc1cccs1)N1CCC(c2nc3c(nnn3Cc3ccccc3Cl)c(=O)[nH]2)CC1	PLCb3 inh 16.8, PLCg1 inh 17.8 | PLCgamma1 ctr 11.0 | PLCbeta3 conf 15.7
Cc1ccc2c(c1)c1c3n2CCN(CC(N)=O)C3CCC1 (stereo not drawn)	none
